This passage reports binding signal results from paper PMC12529666, “Dysregulation of AGO2-miRNA dynamics underlies the AGO2-associated Lessel–Kreienkamp syndrome”.

Numbering of substitutions follows the chain as printed.

First the molecules themselves.
B1: GTATTTCA (ssRNA)
RNA 1: GAGUUCUACAGUCCGACGAUCCCAACGUAUUUCACACCUGGAAUUCUCGGGUGCCAA
RNA 2: UGGAGUGUGACAAUGGUGUUUG
DNA 1: GATCGTCGGACTGTAGAACTC
DNA 2: TTGGCACCCGAGAATTCCA
modifications: constant regions annealed to DNA blockers; guide miR-122 5' phosphate
B2: ACATCCTG (ssRNA)
RNA 1: B1 RNA 1 with G27A, U28C, U31C, U32C, C33U, A34G
RNA 2: UGGAGUGUGACAAUGGUGUUUG
DNA 1: GATCGTCGGACTGTAGAACTC
DNA 2: TTGGCACCCGAGAATTCCA
modifications: constant regions annealed to DNA blockers; guide miR-122 5' phosphate
B3: ATGTTTCA (ssRNA)
RNA 1: B1 RNA 1 with G27A, A29G
RNA 2: UGGAGUGUGACAAUGGUGUUUG
DNA 1: GATCGTCGGACTGTAGAACTC
DNA 2: TTGGCACCCGAGAATTCCA
modifications: constant regions annealed to DNA blockers; guide miR-122 5' phosphate
B4: ACGCCCCA (ssRNA)
RNA 1: B1 RNA 1 with G27A, U28C, A29G, U30C, U31C, U32C
RNA 2: UGGAGUGUGACAAUGGUGUUUG
DNA 1: GATCGTCGGACTGTAGAACTC
DNA 2: TTGGCACCCGAGAATTCCA
modifications: constant regions annealed to DNA blockers; guide miR-122 5' phosphate
B5: GCGCTCCA (ssRNA)
RNA 1: B1 RNA 1 with U28C, A29G, U30C, U32C
RNA 2: UGGAGUGUGACAAUGGUGUUUG
DNA 1: GATCGTCGGACTGTAGAACTC
DNA 2: TTGGCACCCGAGAATTCCA
modifications: constant regions annealed to DNA blockers; guide miR-122 5' phosphate
B6: ACATCCCG (ssRNA)
RNA 1: B1 RNA 1 with G27A, U28C, U31C, U32C, A34G
RNA 2: UGGAGUGUGACAAUGGUGUUUG
DNA 1: GATCGTCGGACTGTAGAACTC
DNA 2: TTGGCACCCGAGAATTCCA
modifications: constant regions annealed to DNA blockers; guide miR-122 5' phosphate
B7: ATGCCTCA (ssRNA)
RNA 1: B1 RNA 1 with G27A, A29G, U30C, U31C
RNA 2: UGGAGUGUGACAAUGGUGUUUG
DNA 1: GATCGTCGGACTGTAGAACTC
DNA 2: TTGGCACCCGAGAATTCCA
modifications: constant regions annealed to DNA blockers; guide miR-122 5' phosphate
B8: ACGCTCCG (ssRNA)
RNA 1: B1 RNA 1 with G27A, U28C, A29G, U30C, U32C, A34G
RNA 2: UGGAGUGUGACAAUGGUGUUUG
DNA 1: GATCGTCGGACTGTAGAACTC
DNA 2: TTGGCACCCGAGAATTCCA
modifications: constant regions annealed to DNA blockers; guide miR-122 5' phosphate
B9: ACGTTTCA (ssRNA)
RNA 1: B1 RNA 1 with G27A, U28C, A29G
RNA 2: UGGAGUGUGACAAUGGUGUUUG
DNA 1: GATCGTCGGACTGTAGAACTC
DNA 2: TTGGCACCCGAGAATTCCA
modifications: constant regions annealed to DNA blockers; guide miR-122 5' phosphate

Chain of AGO2 WT (phosphosite mutant background) (Q9UKV8 whole entry S387D/S824A/S828D/S831D/S834A): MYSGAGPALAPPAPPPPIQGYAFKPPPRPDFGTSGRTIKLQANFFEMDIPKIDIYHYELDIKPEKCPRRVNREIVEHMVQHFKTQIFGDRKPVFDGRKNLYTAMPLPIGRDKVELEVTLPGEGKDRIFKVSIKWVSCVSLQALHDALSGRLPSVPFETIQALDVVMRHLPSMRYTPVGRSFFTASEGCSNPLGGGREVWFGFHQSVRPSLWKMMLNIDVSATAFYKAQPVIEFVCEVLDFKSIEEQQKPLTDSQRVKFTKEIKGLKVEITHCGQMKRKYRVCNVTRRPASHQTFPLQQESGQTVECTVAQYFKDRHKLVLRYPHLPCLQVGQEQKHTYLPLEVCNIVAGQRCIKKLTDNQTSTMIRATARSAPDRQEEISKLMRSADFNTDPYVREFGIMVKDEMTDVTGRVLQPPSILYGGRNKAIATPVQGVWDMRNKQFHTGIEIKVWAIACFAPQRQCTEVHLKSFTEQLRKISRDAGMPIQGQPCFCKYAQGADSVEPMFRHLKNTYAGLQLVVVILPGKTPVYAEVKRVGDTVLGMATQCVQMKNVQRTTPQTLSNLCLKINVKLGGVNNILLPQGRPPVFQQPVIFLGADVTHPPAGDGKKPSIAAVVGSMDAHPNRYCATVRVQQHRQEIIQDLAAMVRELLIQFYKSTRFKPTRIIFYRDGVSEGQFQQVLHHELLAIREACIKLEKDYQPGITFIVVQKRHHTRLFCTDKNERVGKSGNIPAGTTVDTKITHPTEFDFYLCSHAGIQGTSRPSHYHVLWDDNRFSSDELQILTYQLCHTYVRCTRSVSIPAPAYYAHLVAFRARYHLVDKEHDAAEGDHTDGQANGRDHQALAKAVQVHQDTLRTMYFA
Chain of AGO2 L192P (Q9UKV8 whole entry L192P/S387D/S824A/S828D/S831D/S834A): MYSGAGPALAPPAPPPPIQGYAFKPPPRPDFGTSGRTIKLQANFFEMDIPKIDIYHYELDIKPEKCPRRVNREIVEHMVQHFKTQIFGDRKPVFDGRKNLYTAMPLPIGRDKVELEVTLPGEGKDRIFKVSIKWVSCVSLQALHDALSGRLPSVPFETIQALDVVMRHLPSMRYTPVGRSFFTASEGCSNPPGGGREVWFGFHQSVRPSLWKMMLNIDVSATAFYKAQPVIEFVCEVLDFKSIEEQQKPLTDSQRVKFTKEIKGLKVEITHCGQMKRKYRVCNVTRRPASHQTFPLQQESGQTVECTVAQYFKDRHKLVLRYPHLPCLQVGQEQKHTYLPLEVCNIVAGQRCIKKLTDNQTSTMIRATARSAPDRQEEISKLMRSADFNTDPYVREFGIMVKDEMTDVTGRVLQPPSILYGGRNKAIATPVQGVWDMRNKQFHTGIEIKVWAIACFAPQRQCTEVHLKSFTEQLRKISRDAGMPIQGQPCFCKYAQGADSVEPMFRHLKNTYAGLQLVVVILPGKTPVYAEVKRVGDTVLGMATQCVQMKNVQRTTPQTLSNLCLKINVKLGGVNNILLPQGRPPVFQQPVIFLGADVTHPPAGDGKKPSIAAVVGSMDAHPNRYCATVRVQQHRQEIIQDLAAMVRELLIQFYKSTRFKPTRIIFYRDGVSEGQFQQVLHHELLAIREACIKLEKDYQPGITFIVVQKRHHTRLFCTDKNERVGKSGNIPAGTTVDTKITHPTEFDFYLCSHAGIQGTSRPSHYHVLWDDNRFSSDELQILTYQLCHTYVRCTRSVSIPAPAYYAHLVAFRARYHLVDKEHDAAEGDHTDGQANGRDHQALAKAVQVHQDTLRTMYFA
Chain of AGO2 T357M (Q9UKV8 whole entry T357M/S387D/S824A/S828D/S831D/S834A): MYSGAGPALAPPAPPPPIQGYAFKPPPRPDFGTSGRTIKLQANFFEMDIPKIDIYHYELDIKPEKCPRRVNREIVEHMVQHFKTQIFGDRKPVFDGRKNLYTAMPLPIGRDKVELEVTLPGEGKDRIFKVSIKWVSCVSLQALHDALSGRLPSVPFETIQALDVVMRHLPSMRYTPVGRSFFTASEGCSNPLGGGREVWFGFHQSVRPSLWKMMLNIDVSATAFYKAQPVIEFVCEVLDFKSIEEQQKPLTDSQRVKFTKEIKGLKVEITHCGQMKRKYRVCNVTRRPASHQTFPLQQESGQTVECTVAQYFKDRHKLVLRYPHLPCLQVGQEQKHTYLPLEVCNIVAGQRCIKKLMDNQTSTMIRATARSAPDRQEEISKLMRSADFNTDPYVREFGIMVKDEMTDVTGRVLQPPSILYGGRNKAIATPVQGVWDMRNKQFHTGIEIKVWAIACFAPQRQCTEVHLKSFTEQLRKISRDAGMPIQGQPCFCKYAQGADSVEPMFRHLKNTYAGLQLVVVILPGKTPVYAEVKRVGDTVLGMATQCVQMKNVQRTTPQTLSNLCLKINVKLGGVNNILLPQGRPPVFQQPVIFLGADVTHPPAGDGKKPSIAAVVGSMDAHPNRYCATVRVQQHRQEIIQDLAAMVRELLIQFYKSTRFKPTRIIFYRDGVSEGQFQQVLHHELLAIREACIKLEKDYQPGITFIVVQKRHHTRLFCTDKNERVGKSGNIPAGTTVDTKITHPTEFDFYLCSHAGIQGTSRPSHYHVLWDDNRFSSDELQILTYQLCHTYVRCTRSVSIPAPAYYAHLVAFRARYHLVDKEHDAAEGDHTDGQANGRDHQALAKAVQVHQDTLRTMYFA
Chain of AGO2 F182del (Q9UKV8 other isoform, or with tags, fused parts or gaps S387D;S824A;S828D;S831D;S834A;del182-182): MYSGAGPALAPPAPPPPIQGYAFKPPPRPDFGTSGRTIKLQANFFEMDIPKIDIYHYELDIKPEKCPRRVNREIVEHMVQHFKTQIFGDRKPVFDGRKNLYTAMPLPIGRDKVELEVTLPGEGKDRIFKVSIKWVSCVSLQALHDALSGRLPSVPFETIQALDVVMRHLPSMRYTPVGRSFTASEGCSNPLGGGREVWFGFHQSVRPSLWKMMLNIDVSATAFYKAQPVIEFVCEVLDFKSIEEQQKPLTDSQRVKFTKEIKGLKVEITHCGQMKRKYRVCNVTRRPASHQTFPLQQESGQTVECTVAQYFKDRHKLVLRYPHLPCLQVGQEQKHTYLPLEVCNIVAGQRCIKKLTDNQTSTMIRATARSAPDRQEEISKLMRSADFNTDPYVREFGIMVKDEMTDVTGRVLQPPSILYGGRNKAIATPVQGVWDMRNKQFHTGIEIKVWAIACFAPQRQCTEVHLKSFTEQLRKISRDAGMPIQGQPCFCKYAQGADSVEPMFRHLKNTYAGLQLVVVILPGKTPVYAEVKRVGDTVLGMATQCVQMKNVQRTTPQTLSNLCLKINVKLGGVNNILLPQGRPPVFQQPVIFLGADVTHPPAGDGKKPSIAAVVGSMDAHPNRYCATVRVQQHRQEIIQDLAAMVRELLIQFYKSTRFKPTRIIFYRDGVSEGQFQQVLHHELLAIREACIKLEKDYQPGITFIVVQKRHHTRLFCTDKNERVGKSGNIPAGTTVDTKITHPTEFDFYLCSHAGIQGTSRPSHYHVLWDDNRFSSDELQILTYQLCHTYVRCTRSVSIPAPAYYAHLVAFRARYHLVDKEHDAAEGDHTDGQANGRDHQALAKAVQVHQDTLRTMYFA

For one experiment, the target named is AGO2 WT (phosphosite mutant background) (Homo sapiens, UniProt Q9UKV8 1-859, S387D;S824A;S828D;S831D;S834A). Kind of experiment: RNA Bind-n-Seq (nitrocellulose filter binding and sequencing); miR-122 guide loaded in AGO2; 60 min incubation; 30 mM Tris pH 8.0, 100 mM potassium acetate, 2 mM magnesium acetate, 0.5 mM TCEP, 0.005% NP-40, 0.01 mg/ml yeast tRNA; 3 nM AGO2-miR-122, 100 nM RNA library; 60; high values mean tight binding. The settings on record: protein: recombinant; tags: His6 (N-terminal, pFastBac HTA). Summed up:
(§1)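 His-tagged AGO2 was expressed in Sf9 insect cells by baculovirus, loaded with a synthetic guide RNA, and purified by Ni-NTA and a biotinylated capture oligo. Bound RNA was extracted, reverse-transcribed, barcode-amplified and Illumina-sequenced. Fold enrichment is each sequence's read fraction divided by its input-library read fraction.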
For B1, the binding signal was 0.136 fold enrichment over input.

For B2, the binding signal is 0.144 fold enrichment over input.

For B3, the binding signal is 0.125 fold enrichment over input.

With B4, the binding signal was 0.123 fold enrichment over input.

Take B5: the binding signal is 1.63 fold enrichment over input.

Regarding B6, the binding signal was 0.128 fold enrichment over input.

B7: the binding signal was 0.127 fold enrichment over input.

Consider B8, for which the binding signal is 3.15 fold enrichment over input.

For B9, the binding signal is 0.146 fold enrichment over input.

The next experiment concerns the target AGO2 L192P (Homo sapiens, UniProt Q9UKV8 1-859, L192P;S387D;S824A;S828D;S831D;S834A). Described as above. The settings on record: protein: recombinant; tags: His6 (N-terminal, pFastBac HTA). The method in brief: as §1
As for B1, the binding signal was 0.545 fold enrichment over input.

With B2, the binding signal is 0.376 fold enrichment over input.

As to B3, the binding signal was 0.54 fold enrichment over input.

Take B4: the binding signal was 0.538 fold enrichment over input.

For B5, the binding signal was 3.25 fold enrichment over input.

As to B6, the binding signal was 0.38 fold enrichment over input.

As to B7, the binding signal is 0.547 fold enrichment over input.

As for B8, the binding signal is 10.8 fold enrichment over input.

On to B9, for which the binding signal is 0.656 fold enrichment over input.

The next experiment deals with AGO2 A367P (Homo sapiens, UniProt Q9UKV8 1-859, A367P;S387D;S824A;S828D;S831D;S834A). The experiment is described as above. The settings on record: protein: recombinant; tags: His6 (N-terminal, pFastBac HTA). The method in brief: as §1
Chain of AGO2 A367P (Q9UKV8 whole entry A367P/S387D/S824A/S828D/S831D/S834A): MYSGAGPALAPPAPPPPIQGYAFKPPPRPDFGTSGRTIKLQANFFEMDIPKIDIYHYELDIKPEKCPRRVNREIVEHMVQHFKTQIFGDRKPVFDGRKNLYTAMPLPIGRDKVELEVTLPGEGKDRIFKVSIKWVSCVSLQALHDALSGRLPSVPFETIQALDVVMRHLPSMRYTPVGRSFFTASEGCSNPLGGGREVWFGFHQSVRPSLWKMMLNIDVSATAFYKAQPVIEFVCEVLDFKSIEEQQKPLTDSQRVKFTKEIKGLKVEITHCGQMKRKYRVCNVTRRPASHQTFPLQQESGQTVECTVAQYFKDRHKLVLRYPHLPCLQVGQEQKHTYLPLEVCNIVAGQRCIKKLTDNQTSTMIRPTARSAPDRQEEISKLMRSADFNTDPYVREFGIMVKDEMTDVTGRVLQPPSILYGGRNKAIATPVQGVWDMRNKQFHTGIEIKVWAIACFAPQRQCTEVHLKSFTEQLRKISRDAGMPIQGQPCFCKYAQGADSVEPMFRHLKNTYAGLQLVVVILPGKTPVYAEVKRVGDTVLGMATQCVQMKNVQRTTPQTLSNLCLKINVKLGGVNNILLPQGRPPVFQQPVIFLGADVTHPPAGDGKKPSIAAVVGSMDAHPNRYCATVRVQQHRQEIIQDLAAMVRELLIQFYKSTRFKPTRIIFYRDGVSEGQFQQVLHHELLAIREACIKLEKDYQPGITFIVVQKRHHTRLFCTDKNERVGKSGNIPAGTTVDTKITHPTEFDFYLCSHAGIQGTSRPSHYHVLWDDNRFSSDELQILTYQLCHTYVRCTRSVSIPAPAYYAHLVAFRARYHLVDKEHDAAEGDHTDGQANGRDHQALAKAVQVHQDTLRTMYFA
B1: the binding signal is 0.337 fold enrichment over input.

Turning to B2, the binding signal is 0.171 fold enrichment over input.

For B3, the binding signal was 0.311 fold enrichment over input.

In the case of B4, the binding signal is 0.215 fold enrichment over input.

As for B5, the binding signal was 2.69 fold enrichment over input.

With B6, the binding signal was 0.158 fold enrichment over input.

In the case of B7, the binding signal was 0.307 fold enrichment over input.

As for B8, the binding signal was 14 fold enrichment over input.

Take B9: the binding signal is 0.363 fold enrichment over input.

Another experiment has as its target AGO2 T357M (Homo sapiens, UniProt Q9UKV8 1-859, T357M;S387D;S824A;S828D;S831D;S834A). The experiment is described as above. The settings on record: protein: recombinant; tags: His6 (N-terminal, pFastBac HTA). Summed up:
as §1
Regarding B1, the binding signal was 0.647 fold enrichment over input.

B2: the binding signal was 0.475 fold enrichment over input.

On to B3, for which the binding signal was 0.58 fold enrichment over input.

For B4, the binding signal was 0.719 fold enrichment over input.

Regarding B5, the binding signal is 1.03 fold enrichment over input.

Regarding B6, the binding signal is 0.471 fold enrichment over input.

Take B7: the binding signal is 0.637 fold enrichment over input.

Turning to B8, the binding signal is 1.98 fold enrichment over input.

In the case of B9, the binding signal is 0.572 fold enrichment over input.

The target in another experiment is AGO2 F182del (Homo sapiens, UniProt Q9UKV8 1-859, S387D;S824A;S828D;S831D;S834A;del182-182). Described as above. The settings on record: protein: recombinant; tags: His6 (N-terminal, pFastBac HTA). The method in brief:
as §1
Consider B1, for which the binding signal was 0.805 fold enrichment over input.

Regarding B2, the binding signal was 0.153 fold enrichment over input.

As to B3, the binding signal was 0.814 fold enrichment over input.

For B4, the binding signal was 0.236 fold enrichment over input.

On to B5, for which the binding signal was 6.7 fold enrichment over input.

B6: the binding signal is 0.144 fold enrichment over input.

As to B7, the binding signal was 0.9 fold enrichment over input.

For B8, the binding signal was 15.2 fold enrichment over input.

Take B9: the binding signal was 1.44 fold enrichment over input.
